# Records with an inconclusive call do not appear. Calls of active or inactive are those of the source. How the source made its calls, unless noted: active means hit-call score of the fitted dose curve at least 0.9, where 1 is the maximum; inactive means score below 0.9.
# Columns and labels:
# [1] = target: human Vitamin D Receptor (VDR), VDR (gene 7421) (UniProt P11473); assay: ATG_VDR_TRANS: Attagene TRANS-FACTORIAL HepG2 Assay for human Vitamin D Receptor (VDR) (AID 2283022; active means hit-call score of the fitted dose curve at least 0.9, where 1 is the maximum)
# Method in brief: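 Transactivation by an exogenous VDR-Gal4 chimera in transiently transfected HepG2 cells was measured as reporter transcript level 24 hours after chemical treatment. RT-PCR products were analysed by capillary electrophoresis and fitted in the positive direction relative to DMSO.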
# [2] = BSK_3C_SRB: Viability Assessment in the BioMAP Diversity Plus: 3C Assay (AID 2283023); conditions: primary human endothelial cells (HUVEC);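 further: fitted both ways against DMSO so a hit may be signal rise or drop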
# Method in brief: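 Cytotoxicity readout in parallel HUVEC 3C cultures: after 24 h compound exposure, cells fixed with 10% TCA, stained with 0.1% SRB and read at 560 nm. Gain or loss relative to DMSO fitted.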
# [3] = read-out: Matrix Metallopeptidase 1 (MMP1), MMP1 (gene 4312); assay: BSK_BE3C_MMP1: BioMAP Diversity Plus: BE3C Assay for Matrix Metallopeptidase 1 (MMP1) Biomarker Activity (AID 2283024); conditions: primary human bronchial epithelial cells; actives raise or lower the signal
# Method in brief: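 Human bronchial epithelial cells (BE3C system) exposed to compound for 24 h; MMP1 then quantified by ELISA. Activity was fitted in both directions relative to DMSO.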
# [4] = read-out: Pselectin, SELP (gene 6403); assay: BSK_4H_Pselectin: BioMAP Diversity Plus: 4H Assay for Pselectin Biomarker Activity (AID 2283026); conditions: primary human endothelial cells (HUVEC); actives raise or lower the signal
# Method in brief: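 ELISA read-out of P-selectin on human umbilical vein endothelium after 24 h of dosing. Values derive from bidirectional fitting relative to DMSO. Parallel SRB protein staining flagged overt cytotoxicity.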
# [5] = BSK_4H_SRB: Viability Assessment in the BioMAP Diversity Plus: 4H Assay (AID 2283027); conditions: primary human endothelial cells (HUVEC);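 further: cells exposed to compound for 24 h before staining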;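 on AC50: curves fitted both ways versus DMSO so AC50 may be loss or gain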
# Method in brief: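 Human umbilical vein endothelial cells, 24 h after chemical dosing; total protein measured by 0.1% sulforhodamine B staining after 10% TCA fixation, read at 560 nm. Bidirectional fitting against DMSO.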
# [6] = BSK_BE3C_SRB: Viability Assessment in the BioMAP Diversity Plus: BE3C Assay (AID 2283028); conditions: primary human bronchial epithelial cells;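 on AC50: fitted both ways so AC50 may mark signal gain or loss versus DMSO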
# Method in brief: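 Cytotoxicity read-out: SRB (0.1%) staining of TCA-fixed (10%) human lung bronchial epithelial cells, absorbance 560 nm, 24 h post-dosing. Curves fitted both directions relative to DMSO.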
# [7] = read-out: Thrombomodulin, THBD (gene 7056); assay: BSK_3C_Thrombomodulin: BioMAP Diversity Plus: 3C Assay for Thrombomodulin Biomarker Activity (AID 2283029); conditions: primary human endothelial cells (HUVEC); actives raise or lower the signal
# Method in brief: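 Read-out is ELISA of thrombomodulin on human umbilical vein endothelium 24 h after chemical dosing. Gain or loss of signal is scored relative to DMSO. Overt cytotoxicity is checked in parallel cultures by sulforhodamine B staining.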
# [8] = read-out: Urokinase-type plasminogen activator receptor (uPAR), PLAUR (gene 5329); assay: BSK_4H_uPAR: BioMAP Diversity Plus: 4H Assay for Urokinase-type plasminogen activator receptor (uPAR) Biomarker Activity (AID 2283030); conditions: primary human endothelial cells (HUVEC); actives raise or lower the signal
# Method in brief: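 uPAR level read by ELISA on HUVEC cultures (BioMAP 4H) 24 h post-dosing, analyzed for gain or loss relative to DMSO. Parallel SRB staining assessed overt cytotoxicity.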
# [9] = read-out: Vascular endothelial growth factor receptor 2 (Homo sapiens) (UniProt P35968); assay: BSK_4H_VEGFRII: BioMAP Diversity Plus: 4H Assay for Vascular endothelial growth factor receptor 2 (VEGFR2) Biomarker Activity (AID 2283031); conditions: primary human endothelial cells (HUVEC); actives raise or lower the signal
# Method in brief: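 Measured by ELISA after 24 h of compound treatment: VEGFR2 on primary human umbilical vein endothelial cells, fitted in both directions relative to DMSO. Parallel cultures received SRB staining (560 nm) for overt cytotoxicity.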
# [10] = read-out: Human Leukocyte Antigen - DR isotype (HLADR), HLA-DRA (gene 3122); assay: BSK_BE3C_HLADR: BioMAP Diversity Plus: BE3C Assay for Human Leukocyte Antigen - DR isotype (HLADR) Biomarker Activity (AID 2283032); conditions: primary human bronchial epithelial cells; actives raise or lower the signal
# Method in brief: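 ELISA read-out of HLA-DR on human lung bronchial epithelial primary cells, measured 24 h post-dosing. Both increases and decreases were scored relative to DMSO vehicle.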
# [11] = read-out: Vascular cell adhesion molecule 1 (VCAM1), VCAM1 (gene 7412); assay: BSK_4H_VCAM1: BioMAP Diversity Plus: 4H Assay for Vascular cell adhesion molecule 1 (VCAM1) Biomarker Activity (AID 2283033); conditions: primary human endothelial cells (HUVEC); actives raise or lower the signal;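 on outcome: cell-surface VCAM-1 protein measured by ELISA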
# Method in brief: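 ELISA read-out of VCAM-1 on human umbilical vein endothelium 24 hours after chemical dosing; gain or loss of signal was fitted relative to DMSO, with sulforhodamine B staining of parallel cultures flagging overt cytotoxicity.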
# [12] = read-out: Interferon-gamma inducible Protein 10 (IP10), CXCL10 (gene 3627); assay: BSK_BE3C_IP10: BioMAP Diversity Plus: BE3C Assay for Interferon-gamma inducible Protein 10 (IP10) Biomarker Activity (AID 2283034); conditions: primary human bronchial epithelial cells; actives raise or lower the signal
# Method in brief: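 Chemical is dosed onto human lung bronchial epithelial primary cells, cultures are incubated 24 h, and IP-10 is then quantified by ELISA. Gain or loss of signal is fitted in both directions relative to DMSO.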
# [13] = read-out: Monokine induced gamma interferon (MIG), CXCL9 (gene 4283); assay: BSK_BE3C_MIG: BioMAP Diversity Plus: BE3C Assay for Monokine induced gamma interferon (MIG) Biomarker Activity (AID 2283035); conditions: primary human bronchial epithelial cells; actives raise or lower the signal;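 on outcome: MIG protein measured by ELISA in BE3C cultures after 24 h of dosing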
# Method in brief: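 Primary human bronchial epithelial cells treated for 24 h; MIG levels measured by ELISA, fitted bidirectionally versus DMSO. Parallel SRB total-protein staining assessed cytotoxicity.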
# [14] = read-out: Transforming growth factor beta 1 (TGFb1), TGFB1 (gene 7040); assay: BSK_BE3C_TGFb1: BioMAP Diversity Plus: BE3C Assay for Transforming growth factor beta 1 (TGFb1) Biomarker Activity (AID 2283036;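 on outcome: TGF-b1 protein level measured by ELISA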); conditions: primary human bronchial epithelial cells; actives raise or lower the signal
# Method in brief: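 Primary human lung bronchial epithelial cells; compound exposure 24 h; TGF-b1 by ELISA; bidirectional fit, DMSO baseline. Parallel SRB total-protein staining for cytotoxicity.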
# [15] = read-out: Plasminogen activator inhibitor-1 (PAI1), SERPINE1 (gene 5054); assay: BSK_BE3C_PAI1: BioMAP Diversity Plus: BE3C Assay for Plasminogen activator inhibitor-1 (PAI1) Biomarker Activity (AID 2283037); conditions: primary human bronchial epithelial cells; actives raise or lower the signal
# Method in brief: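 Primary human lung bronchial epithelial cells; chemical dosing; 24 h; PAI-1 measured by ELISA; bidirectional fit referenced to DMSO as negative control.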
# [16] = read-out: urokinase plasminogen activator (uPA), PLAU (gene 5328); assay: BSK_BE3C_uPA: BioMAP Diversity Plus: BE3C Assay for urokinase plasminogen activator (uPA) Biomarker Activity (AID 2283038); conditions: primary human bronchial epithelial cells; actives raise or lower the signal;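 on outcome: uPA protein level quantified by ELISA in cell cultures; uPA read one day after compound addition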
# Method in brief: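 ELISA for uPA on human primary bronchial epithelial cultures 24 h post-treatment, gain or loss against DMSO. Parallel SRB staining (0.1% after 10% TCA fixation, 560 nm) assessed overt cytotoxicity.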
# [17] = read-out: Urokinase-type plasminogen activator receptor (uPAR), PLAUR (gene 5329); assay: BSK_BE3C_uPAR: BioMAP Diversity Plus: BE3C Assay for Urokinase-type plasminogen activator receptor (uPAR) Biomarker Activity (AID 2283039); conditions: primary human bronchial epithelial cells; actives raise or lower the signal;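 on outcome: cells exposed to compound for one day before measurement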
# Method in brief: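 Human bronchial epithelial primary cells; chemical exposure 24 h; uPAR by ELISA; bidirectional fit vs DMSO control.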
# [18] = read-out: Interleukin-6 (IL6), IL6 (gene 3569); assay: BSK_CASM3C_IL6: BioMAP Diversity Plus: CASM3C Assay for Interleukin-6 (IL6) Biomarker Activity for (AID 2283040); conditions: primary human coronary artery smooth muscle cells; actives raise or lower the signal
# [19] = read-out: Tissue plasminogen activator (tPA), PLAT (gene 5327); assay: BSK_BE3C_tPA: BioMAP Diversity Plus: BE3C Assay for Tissue plasminogen activator (tPA) Biomarker Activity (AID 2283041); conditions: primary human bronchial epithelial cells; actives raise or lower the signal;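 on outcome: tPA level quantified by ELISA one day after compound addition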
# Method in brief: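 Primary human lung bronchial epithelial cultures receive test chemical; after 24 h, tPA is quantified by ELISA, and gain or loss of signal is fitted bidirectionally relative to DMSO baseline.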
# [20] = BSK_3C_Vis: BioMAP Diversity Plus: 3C Assay for Morphology Visualization (AID 2283025); conditions: primary human endothelial cells (HUVEC);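 further: fitted both ways so gain or loss versus DMSO counts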;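 on AC50: light microscopy image of cell morphology used as background control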
# Method in brief: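 Chemicals were added to primary human umbilical vein endothelium, cells were incubated 24 h, and morphology was then visualized by light microscopy. Gain or loss of signal was fitted bidirectionally relative to DMSO.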
# Sequence of human Vitamin D Receptor (VDR), VDR (gene 7421) (P11473 whole entry, looked up, the tested form may be a part): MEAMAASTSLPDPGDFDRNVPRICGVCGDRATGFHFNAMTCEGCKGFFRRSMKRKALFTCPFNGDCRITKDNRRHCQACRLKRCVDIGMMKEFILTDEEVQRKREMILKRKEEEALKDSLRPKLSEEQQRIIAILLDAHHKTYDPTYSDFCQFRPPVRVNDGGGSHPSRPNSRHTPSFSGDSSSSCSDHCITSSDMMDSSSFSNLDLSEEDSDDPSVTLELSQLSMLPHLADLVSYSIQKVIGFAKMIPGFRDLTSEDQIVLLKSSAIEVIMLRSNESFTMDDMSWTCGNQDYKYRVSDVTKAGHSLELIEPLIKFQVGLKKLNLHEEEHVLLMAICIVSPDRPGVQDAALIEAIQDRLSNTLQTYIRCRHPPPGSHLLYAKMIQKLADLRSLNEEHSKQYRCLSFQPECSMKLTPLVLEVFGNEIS
smiles,measurement,setting,value
CN1CCN(Cc2cc(-c3ccc4[nH]c(=O)oc4c3)co2)[C@@H](c2ccc(F)cc2)C1,outcome,[1],inactive
same,AC50,[2],28.2 µM (active)
same,outcome,[3],inactive
same,AC50,[4],17.6 µM (active)
same,outcome,[5],inactive
same,outcome,[6],inactive
same,outcome,[7],inactive
same,AC50,[8],11.3 µM (active)
same,outcome,[9],inactive
same,outcome,[10],inactive
same,outcome,[11],inactive
same,outcome,[12],inactive
same,outcome,[13],inactive
same,outcome,[14],inactive
same,outcome,[15],inactive
same,outcome,[16],inactive
same,outcome,[17],inactive
same,outcome,[18],inactive
same,AC50,[19],3.27 µM (active)
CNCc1cc(F)ccc1Oc1ccc(Cl)c(Cl)c1,outcome,[1],inactive
same,AC50,[2],27.6 µM (active)
same,outcome,[3],inactive
same,outcome,[20],inactive
same,AC50,[4],26 µM (active)
same,AC50,[5],26.1 µM (active)
same,outcome,[6],inactive
same,outcome,[7],inactive
same,AC50,[8],26.9 µM (active)
same,outcome,[9],inactive
same,AC50,[10],27.9 µM (active)
same,outcome,[11],inactive
same,outcome,[12],inactive
same,outcome,[13],inactive
same,outcome,[14],inactive
same,outcome,[15],inactive
same,outcome,[16],inactive
same,outcome,[17],inactive
same,outcome,[18],inactive
same,outcome,[19],inactive
CCCCC(CC)COC(=O)CC(C(=O)OCC(CC)CCCC)S(=O)(=O)O (centres undefined),outcome,[1],inactive
same,AC50,[2],31.2 µM (active)
same,AC50,[3],10.2 µM (active)
same,AC50,[20],37.5 µM (active)
same,AC50,[4],32.2 µM (active)
same,AC50,[5],38 µM (active)
same,AC50,[6],6.46 µM (active)
same,outcome,[7],inactive
same,AC50,[8],39 µM (active)
same,outcome,[9],inactive
same,AC50,[10],7.52 µM (active)
same,AC50,[11],34.5 µM (active)
same,AC50,[12],7.16 µM (active)
same,AC50,[13],8.91 µM (active)
same,AC50,[14],6.71 µM (active)
same,AC50,[15],11.5 µM (active)
same,AC50,[16],11.1 µM (active)
same,AC50,[17],11.9 µM (active)
same,outcome,[18],inactive
same,AC50,[19],11.6 µM (active)
Cc1cc(NC(=O)C(=O)O)cc(C)c1Oc1ccc(O)c2c1CCC2,outcome,[1],inactive
same,outcome,[2],inactive
same,outcome,[3],inactive
same,outcome,[20],inactive
same,outcome,[4],inactive
same,outcome,[5],inactive
same,outcome,[6],inactive
same,outcome,[7],inactive
same,outcome,[8],inactive
same,outcome,[9],inactive
same,outcome,[10],inactive
same,outcome,[11],inactive
same,outcome,[12],inactive
same,outcome,[13],inactive
same,outcome,[14],inactive
same,outcome,[15],inactive
same,outcome,[16],inactive
same,outcome,[17],inactive
same,outcome,[18],inactive
same,outcome,[19],inactive
c1cc(-c2ccncc2)ccn1,outcome,[1],inactive
same,outcome,[2],inactive
same,outcome,[3],inactive
same,AC50,[20],39 µM (active)
same,outcome,[4],inactive
same,outcome,[5],inactive
same,outcome,[6],inactive
same,outcome,[7],inactive
same,outcome,[8],inactive
same,outcome,[9],inactive
same,outcome,[10],inactive
same,outcome,[11],inactive
same,outcome,[12],inactive
same,outcome,[13],inactive
same,outcome,[14],inactive
same,outcome,[15],inactive
same,outcome,[16],inactive
same,outcome,[17],inactive
same,outcome,[18],inactive
same,outcome,[19],inactive
CCCCCCC(=O)OCC,outcome,[1],inactive
same,outcome,[2],inactive
same,outcome,[3],inactive
same,outcome,[20],inactive
same,outcome,[4],inactive
same,outcome,[5],inactive
same,outcome,[6],inactive
same,outcome,[7],inactive
same,outcome,[8],inactive
same,outcome,[9],inactive
same,outcome,[10],inactive
same,outcome,[11],inactive
same,outcome,[12],inactive
same,outcome,[13],inactive
same,outcome,[14],inactive
same,outcome,[15],inactive
same,outcome,[16],inactive
same,outcome,[17],inactive
same,outcome,[18],inactive
same,outcome,[19],inactive

# From PubChem BioAssay (EPA / NIEHS)
